An excerpt weighted towards active compounds, which were near 12% of everything screened.
WT yeast gro inh = growth inhibition of WT strain, primary screen, mitochondrial fusion inhibitor project, WT and mutant strains, chemical genetic | mitochondrial fusion phenotypic screen | inhibition, % at 10 µM | 2.1% of 190,000 active | AID 1362, 2008; in the data active = inhibition above about 58%; tested in S. cerevisiae
L major viab = Leishmania major promastigote growth inhibition, primary screen | Leishmania major promastigotes, resazurin fluorescence viability | inhibition, % at 10 µM | 9% of 200,000 active; in the data active = inhibition above about 50%;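 also: promastigotes grown with compound for 44 hours at 28 °C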
Arbovirus anti = antivirals against arbovirus infection, primary screen, cell-based, full library, 10K replicate subset. arbovirus infection cell-based antiviral screen. inhibition, % at 10 µM. 0.37% of 200,000 active. AID 1251, 2008; in the data active = inhibition above about 30%
CHOP inh = inhibitors of CHOP promoter induction, primary screen, cell-based, unfolded protein response, luciferase reporter. AID 2732, 2010. CHO-K1 CHOP-promoter luciferase, tunicamycin-induced, 15-18 h. inhibition, % at 10 µM. 3.8% of 220,000 active;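 active = compounds that reduced the stress-induced luciferase reporter signal by more than about 70% of percent inhibition, limit read from the data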;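 also: 0% = tunicamycin plus vehicle and 100% = wells without tunicamycin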
Numbers without * were called inactive.

Screening C=CCN=c1scc(-c2ccc(F)cc2)n1/N=C/c1ccccn1 returned WT yeast gro inh 38.8, L major viab 9.5, Arbovirus anti 1.2 and CHOP inh -14.7.
For CCn1c(SCc2cccc(F)c2)nc2c(c1=O)SCC2 the results were WT yeast gro inh 12.9, L major viab 7.7, Arbovirus anti 11.2 and CHOP inh 52.4.
Cc1cc(NCCN2CCOCC2)n2ncc(-c3ccc(Cl)cc3)c2n1 was read as L major viab -2.4.
`CC1=C([N+](=O)[O-])C(c2ccccc2C(F)(F)F)NC(=O)N1C` (centres undefined) gave CHOP inh 4.3.
`CCN1CCN(CCCOc2ccc(-c3ccccc3)cc2)CC1` gave WT yeast gro inh 21.6, L major viab 98.5*, Arbovirus anti -41.6 and CHOP inh -32.4.
Screening O=C(O)CCC(=O)Nc1ccc(Cc2ccc(NC(=O)CCC(=O)O)c(O)c2)cc1O returned WT yeast gro inh 7.5, L major viab -5.5, Arbovirus anti 12.2 and CHOP inh 43.7.
Clc1ccc(CSc2nnc(-c3ccncc3)o2)c(Cl)c1 was read as WT yeast gro inh 76.5*, L major viab -3.9, Arbovirus anti -6.8 and CHOP inh 38.5.
For Cc1c(C(=O)NCc2ccc(S(N)(=O)=O)cc2)oc2ccc(Cl)cc12 the results were WT yeast gro inh 9.0, L major viab -2.8, Arbovirus anti 4.0 and CHOP inh 16.7.
`Fc1cccc(/C=N/Nc2ccc3ccccc3n2)c1` gave WT yeast gro inh 20.2, L major viab 51.8*, Arbovirus anti 7.9 and CHOP inh 50.5.
Screening Cc1cccc(OCC(=O)NCC(=O)N/N=C/c2cc(Br)ccc2OCc2ccccc2)c1 returned WT yeast gro inh 18.4, L major viab 92.0*, Arbovirus anti 2.6 and CHOP inh 67.2.
For Cc1nn(C)cc1CN(C)C(=O)c1cc(COc2ccc(F)cc2F)on1 the results were WT yeast gro inh -11.3, L major viab -4.6, Arbovirus anti 3.9 and CHOP inh 5.7.
O=C(Nc1nc(-c2ccc(S(=O)(=O)N3CCOCC3)cc2)cs1)c1ccccc1 was read as WT yeast gro inh 4.2, L major viab 73.4*, Arbovirus anti -0.7 and CHOP inh 17.9.
Screening CC1CN(S(=O)(=O)c2ccc(NC(=O)c3cc(-c4ccccc4O)n[nH]3)cc2)CC(C)O1 (centres undefined) returned WT yeast gro inh -2.8, L major viab 99.8* and Arbovirus anti 1.7.
`Cc1cc(C)n2nc(CC#N)c(C#N)c2n1` gave WT yeast gro inh 10.4, L major viab -6.6, Arbovirus anti 14.7 and CHOP inh 63.6.
`O=C(COC(=O)Cc1cccc(C(F)(F)F)c1)Nc1ccc2c(c1)OCCO2` gave WT yeast gro inh -1.0, L major viab 65.0*, Arbovirus anti -4.8 and CHOP inh 2.7.
`O=c1c2sccc2n(Cc2cc(=O)n3ccccc3n2)c(=O)n1-c1ccccc1` gave WT yeast gro inh -5.5, L major viab 32.5, Arbovirus anti 4.0 and CHOP inh -29.4.
Screening COC(=O)c1cc(S(=O)(=O)NCc2ccc(S(N)(=O)=O)cc2)oc1C returned CHOP inh 13.0.
`CN1C(=O)/C(=C2\SC(=S)N(CC3CCCO3)C2=O)c2ccccc21` (centres undefined) gave WT yeast gro inh -31.8, L major viab 33.9, Arbovirus anti 2.4 and CHOP inh 14.0.
Cc1ccc(S(=O)(=O)N2CCN(c3ccc(C(=O)N4CCOCC4)cc3[N+](=O)[O-])CC2)cc1 was read as WT yeast gro inh -1.5, L major viab 61.2*, Arbovirus anti 4.5 and CHOP inh 42.5.
`COc1ccc(Br)cc1CNC(=O)CCNC(=O)Cn1ccc2ccccc2c1=O` gave WT yeast gro inh -3.6, L major viab 2.0, Arbovirus anti -4.4 and CHOP inh 29.1.
`CCn1c2ccccc2c2cc(C3C(C#N)=C(N)Oc4n[nH]c(COC)c43)ccc21` (centres undefined) gave WT yeast gro inh 8.6, L major viab 88.6*, Arbovirus anti -40.3 and CHOP inh 12.6.
COC(=O)C/C=C/[C@@H](C)[C@@H](/C=N/OCC[C@@H]1C=C[C@H](OC(C)=O)[C@@H](COC(C)=O)O1)NS(=O)(=O)c1ccc(C)cc1 was read as WT yeast gro inh -10.0, L major viab 1.4, Arbovirus anti 8.3 and CHOP inh 10.6.
CN1CCC(NC(=S)Nc2cccc([N+](=O)[O-])c2)CC1 was read as WT yeast gro inh -2.3, L major viab 24.7, Arbovirus anti -7.2 and CHOP inh -3.0.
Screening O=C(C[n+]1cc(-c2ccc(F)cc2)n2c1CCC2)N1c2ccccc2Sc2ccccc21 returned WT yeast gro inh -12.1, L major viab 90.9*, Arbovirus anti -11.4 and CHOP inh -4.6.
For Cc1ccccc1NC(=O)C1CCN(c2cc(-c3ccccc3)nc3ncnn23)CC1 the results were WT yeast gro inh -22.9, L major viab 11.7, Arbovirus anti 4.7 and CHOP inh 21.5.
Screening COC(=O)C(C)N(C(=O)c1ccc(Cl)cc1)c1c(C)cccc1C (centres undefined) returned WT yeast gro inh -17.8, L major viab 87.2*, Arbovirus anti 12.7 and CHOP inh -8.8.
`COc1cccc(N2CCN(c3cnc4ccccc4n3)CC2)c1` gave WT yeast gro inh -9.7, L major viab 69.7*, Arbovirus anti 8.0 and CHOP inh 19.6.
Screening C=C(C)C1Cc2cc3ccc(=O)oc3cc2O1 (centres undefined) returned WT yeast gro inh 11.5, L major viab 38.5, Arbovirus anti -3.2 and CHOP inh 16.3.
`COc1ccc(-n2nc(N)c(C(N)=O)n2)cc1` gave WT yeast gro inh 15.4, L major viab -6.6, Arbovirus anti 19.0 and CHOP inh -3.6.
O=C(Nc1ccc(F)cc1F)NC1CCN(Cc2c(F)cccc2Cl)CC1 was read as CHOP inh 4.2.
For COCC(C)n1c(C)cc(C(=O)COC(=O)c2ccc(N3CCCC3=O)cc2)c1C (centres undefined) the results were WT yeast gro inh -7.8, L major viab 68.5*, Arbovirus anti -1.1 and CHOP inh 36.2.
`COc1cccc(-n2c(SCC(=O)N3c4ccccc4CC3C)nnc2-c2ccco2)c1` (centres undefined) gave WT yeast gro inh -14.1, L major viab 53.4*, Arbovirus anti 4.8 and CHOP inh 2.2.
For Cc1ccc(CNC(=O)CCc2c(C)nc3c(c(C)nn3-c3ccc(C)cc3)c2C)cc1 the results were WT yeast gro inh -0.8, L major viab -1.9, Arbovirus anti -0.9 and CHOP inh 50.7.
Screening CCn1c2ccccc2c2cc(/C=N/NC(=O)c3ccc(O)cc3)ccc21 returned WT yeast gro inh 5.3, L major viab 67.1*, Arbovirus anti -36.2 and CHOP inh 26.5.
